Measurements as given in PubChem BioAssay (NCI).
The panel holds about 83,000 compounds, 20% with a hit somewhere; the sample as a whole holds those more often.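 Single-dose data. Exposure time 48 hours. Values below 10 considered active.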 Active and inactive are the calls of the source.

test system: UO-31 renal; experiment: NCI-60 one-dose screen, 48 h (100 = growth as untreated, 0 = no growth, -100 = all killed); details: 10 µM unless noted
Experimental: Growth inhibition of the UO-31 human tumor cell line is measured as a screen for anti-cancer activity. Cells are grown in 96 well plates and exposed to the test compound for 48 hours. Compounds are tested at a single concentration, which is 10^-5 M for most compounds. The reported endpoint is percent growth (GI% or GIPRCNT), where numbers from 0 - 100% represent growth inhibition, and numbers from -100% - 0 represent cell death. For example, a value of 40 represents 60% growth inhibition. A value of 0 means no net growth occurred over the course of the experiment. A value of -40 indicates 40% of cells at the beginning of the experiment died by the end of the experiment. A value of -100 means all cells are dead at the end of the experiment.
NCI-60 Human Tumor Cell Lines Screen was performed using the standard one-dose NCI protocol, which is described in more detail at https://dtp.cancer.gov/discovery_development/nci-60/default.htm.
Compounds with GIPRCNT values below 10 were considered active. Activity score was based on GIPRCNT using the following formula: […]
Score is 0 for GIPRCNT values of 100 or above, 50 for GIPRCNT values of 0, and 100 for GIPRCNT values of -100.

Structure (SMILES) | growth
O=C1CC(=NCC(=O)n2c(-c3ccccc3)nc3ccccc32)NN1 | 69.3% (inactive)
Cc1ccc(NC(=O)C2CCC(CN3CCN(C)CC3)CC2)cc1Nc1nccc(-c2cccnc2)n1 (stereo not given) | 83.3% (inactive)
CSc1nc(NCCO)c(C#N)c(-c2cccc([N+](=O)[O-])c2)n1 | 73.2% (inactive)
CCC([N+](=O)[O-])S(=O)(=O)c1ccc(C)cc1 (stereo not given) | 82% (inactive)
COc1ccc(-c2cc(Nc3ccnc(N4CCOCC4)n3)on2)cc1 | 51.9% (inactive)
CC(=O)c1cc2c(N)c(C(=O)Nc3cccc4ccccc34)sc2nc1C | 42.9% (inactive)
Cc1cc(C)c2nc3nc(C)cc(C)c3c(N)c2c1 | -1.17% (active)
O=C(N(c1ccccc1)c1ccccc1)n1ccc2nc(Cl)nc(Cl)c21 | 57.1% (inactive)
CCOc1nc(-c2ccccc2)cc2c(O)c(C(=O)N/N=C/c3ccc(O)cc3O)[nH]c(=O)c12 | -13.2% (active)
Cn1c(NCCc2ccc(O)c(O)c2)nc2c1c(=O)n(Cc1ccc(Br)cc1)c(=O)n2C | 30% (inactive)
COc1ccc(/C=C\c2cc(OC)c(OC)c(OC)c2)cc1OC(=O)c1cccc(Cn2cc(CCOC(=O)[C@H](N)Cc3cn(C)c4ccccc34)nn2)c1 | 42.5% (inactive)
Cc1cc(C)nc(SC2=C(Nc3cccc(Cl)c3C)C(=O)N(Cc3ccccc3)C2=O)n1 | 14.7% [30 µM] (inactive)
OCCNc1nccc(N2CCN(c3ccnc4cc(Cl)ccc34)CC2)n1 | 47.7% (inactive)
CC(=O)c1nc2ccccc2n1CC(=O)c1cccc(Cl)c1 | 28.3% (inactive)
CC[C@H]1OC(=O)[C@H](C)[C@@H](O[C@H]2C[C@@](C)(OC)[C@@H](O)[C@H](C)O2)[C@H](C)[C@@H](O[C@@H]2O[C@H](C)C[C@H](N(C)C)[C@H]2O)[C@](C)(O)C[C@H](C)CN(C)[C@H](C)[C@@H](O)[C@]1(C)O | 78.9% (inactive)
Cn1cc(C(=O)c2nc(-c3c[nH]c4ccc(Br)cc34)no2)c2cc(F)ccc21 | 68.8% (inactive)
Cc1ccccc1COc1ccc(-c2ccnn2-c2ccc(Cl)cc2)cc1 | 74.4% (inactive)
Cc1ccc2c(c1)C(=O)/C(=C/c1cccc(OCC(=O)c3ccc(Cl)cc3)c1)CS2 | 71.2% (inactive)
Cc1ccc(C2=NN3C(C2)c2cc(Br)ccc2OC32CCN(Cc3ccccc3)CC2)o1 (stereo not given) | 58.6% (inactive)
CN1C(=O)C2(SCC(C(=O)NCc3ccccc3)N2C(=O)C2CCCCC2)c2ccccc21 (stereo not given) | 64% (inactive)

Structure (SMILES) | growth
Cn1nc(N)c2cc([C@@H]3Nc4ccc5[nH]ncc5c4[C@H]4C5CCC(C5)[C@@H]34)ccc21 (stereo not given in full) | 40.6% (inactive)
CN(C)S(=O)(=O)c1ccc(S(=O)(=O)Nc2cccc(Cl)c2N2CCCCC2)cc1 | 72.7% (inactive)
COC(=O)c1ccc(Cn2cnc3c(N)ncnc32)cc1 | 89.9% (inactive)
O=S(=O)(Nc1ccc(Cl)c(F)c1)c1ccc(-c2cnc(C3CC3)o2)cc1 | 48.6% (inactive)
CCOC(=O)c1csc(NC(=O)COc2cccc(/C=C3\CSc4ccccc4C3=O)c2)n1 | -35.1% (active)
CC(=O)Nc1ccc(S(=O)(=O)Nc2cccc(-c3nc(-c4ccc(NC(=O)c5cccnc5)cc4Cl)no3)c2)cc1 | 82.9% (inactive)
O=c1nc2oc3ccc4ccccc4c3cc-2s1 | 46.9% (inactive)
O=C1/C(=C/N2N=C(c3ccc4ccccc4c3)CC2c2ccccc2O)SC(=S)N1c1cccnc1 (stereo not given) | 11.6% (inactive)
COc1ccc2c(c1)c(-c1nonc1-c1cn(C)c3ccccc13)cn2C | 35.1% (inactive)
C(=N/Nc1ncc(-c2cc3cc(-c4ccccc4)ccc3o2)s1)/c1cccs1 | 84.8% (inactive)
CC1=CC(C)(C)Nc2ccc(Cc3ccc4c(c3)C(C)=CC(C)(C)N4)cc21 | 77.8% (inactive)
O=C1c2cc3c(cc2-c2c1c1cc(F)c(F)cc1c(=O)n2CCCn1ccnc1)OCO3 | -23.7% (active)
O=C1c2ccccc2OC=C(c2ccccc2)N1CCCCNc1ccc(S(=O)(=O)Nc2ncccn2)cc1 | 85.7% (inactive)
Cc1cc2nc3[nH]c4ccccc4c3nc2cc1C | 68.4% (inactive)
N#CN1CC[C@H](C(=O)Nc2cc3cc(C(N)=O)ccc3cn2)C1 | 17.7% (inactive)
CC1=NN(c2nc(-c3ccc(Cl)cc3)c(C#N)c(N3CCOCC3)n2)C(=O)C1 | 71.9% (inactive)
CCN(CC)c1ccc2c(c1)Oc1nc(N)c(C#N)c(N)c1C2Sc1ccc(SC)cc1 (stereo not given) | -79.8% (active)
c1ccc(-c2c(-c3ccccc3)[n+](Cc3ccc4ccccc4c3)c(-c3ccc(-c4nc5ccccc5s4)cc3)n2Cc2ccc3ccccc3c2)cc1 | -94.1% (active)
COc1cc2c(cc1-c1c(C)noc1C)ncc1nc(-c3ccccn3)n([C@H](C)COC(F)F)c12 | 18.8% (inactive)
COc1ccc(-c2nc3cc(C(=O)Nc4cc(OC)c(OC)c(OC)c4)ccc3n2C2CCCCC2)cc1 | 78.7% (inactive)
